Laboratory results published in PubChem BioAssay (NCI).
This is part of a sample that, as a whole, favours compounds with a hit. Of some 83,000 tested, about 20% had one in any assay.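 Cells were grown in 96-well plates and exposed to the test compound at a single concentration for 48 hours; results are reported as percent growth, with values below 10 considered active.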 Active and inactive are the calls of the source.

What was measured:
Assay in all cases: NCI-60 one-dose screen, 48 h (100 = growth as untreated, 0 = no growth, -100 = all killed)
Settings in all cases: 10 µM unless noted
NCI-H23 lung = tested on: NCI-H23 lung
NCI-H226 lung = tested on: NCI-H226 lung
NCI-H322M lung = tested on: NCI-H322M lung
HOP-62 NSCLC = tested on: HOP-62 NSCLC
NCI-H460 lung = tested on: NCI-H460 lung
HOP-92 NSCLC = tested on: HOP-92 NSCLC
NCI-H522 lung = tested on: NCI-H522 lung
A549/ATCC NSCLC = tested on: A549/ATCC NSCLC
786-0 renal = tested on: 786-0 renal
COLO 205 colon = tested on: COLO 205 colon
DU-145 prostate = tested on: DU-145 prostate
K-562 leukemia = tested on: K-562 leukemia
MALME-3M melanoma = tested on: MALME-3M melanoma
MDA-MB-231 breast = tested on: MDA-MB-231 breast
RXF 393 renal = tested on: RXF 393 renal
SF-268 CNS = tested on: SF-268 CNS
SF-295 CNS = tested on: SF-295 CNS
SF-539 CNS = tested on: SF-539 CNS
UACC-257 melanoma = tested on: UACC-257 melanoma
M14 melanoma = tested on: M14 melanoma

Measured: growth

CCOc1ccc(C2N(c3cc(OC)c(OC)c(OC)c3)C(=O)C2(F)F)cc1 (stereo not given)
inactive: NCI-H23 lung 33.6% | NCI-H226 lung 71% | NCI-H322M lung 67.2% | HOP-62 NSCLC 40.8% | NCI-H460 lung 12.7% | HOP-92 NSCLC 55.6% | NCI-H522 lung 19.3% | A549/ATCC NSCLC 33.6% | 786-0 renal 64.7% | COLO 205 colon 10.8% | DU-145 prostate 30.1% | MALME-3M melanoma 63.1% | MDA-MB-231 breast 46.1% | RXF 393 renal 54.2% | SF-268 CNS 52.4% | SF-295 CNS 56.3% | SF-539 CNS 10.8% | UACC-257 melanoma 58.7% | M14 melanoma 27.5%
active: K-562 leukemia 8.49%

O=C1Nc2ccc(Cl)cc2/C1=N/c1nc(-c2ccc(Cl)cc2)cs1
active: NCI-H23 lung 7.9% | HOP-62 NSCLC -5.13% | NCI-H460 lung -10.2% | HOP-92 NSCLC -13.1% | NCI-H522 lung -12.8% | A549/ATCC NSCLC 7.91% | 786-0 renal -16.2% | COLO 205 colon -51.6% | K-562 leukemia 5.94% | MDA-MB-231 breast -22.8% | RXF 393 renal -19.7% | SF-539 CNS -6.26% | UACC-257 melanoma -2.07% | M14 melanoma 1.32%
inactive: NCI-H226 lung 36.9% | NCI-H322M lung 48.9% | DU-145 prostate 26.2% | MALME-3M melanoma 22.2% | SF-268 CNS 21.6% | SF-295 CNS 14.3%

O=C(CCCC(=O)Nc1ccc(-n2nnc3cc(Cl)c(Cl)cc32)cc1)Nc1ccc(-n2nnc3cc(Cl)c(Cl)cc32)cc1
inactive: NCI-H23 lung 40.2% | NCI-H226 lung 49.9% | NCI-H322M lung 59.9% | HOP-62 NSCLC 28% | NCI-H460 lung 14.9% | HOP-92 NSCLC 77.6% | NCI-H522 lung 37.4% | A549/ATCC NSCLC 34% | 786-0 renal 49.6% | COLO 205 colon 72.2% | DU-145 prostate 33.6% | K-562 leukemia 54.8% | MALME-3M melanoma 48.2% | MDA-MB-231 breast 49.9% | RXF 393 renal 48.1% | SF-268 CNS 60.8% | SF-295 CNS 53.1% | SF-539 CNS 56.7% | UACC-257 melanoma 66.5% | M14 melanoma 68%

COc1ccc2cc(/C=C3\N=C(c4cc(OC)c(OC)c(OC)c4)OC3=O)c(OC)nc2c1
inactive: NCI-H23 lung 101% | NCI-H226 lung 107% | NCI-H322M lung 107% | HOP-62 NSCLC 88.9% | NCI-H460 lung 111% | HOP-92 NSCLC 97.7% | NCI-H522 lung 82.3% | A549/ATCC NSCLC 96.7% | 786-0 renal 100% | COLO 205 colon 117% | DU-145 prostate 110% | K-562 leukemia 90.1% | MALME-3M melanoma 104% | MDA-MB-231 breast 91.5% | RXF 393 renal 119% | SF-268 CNS 98.2% | SF-295 CNS 98.7% | SF-539 CNS 101% | UACC-257 melanoma 95.5% | M14 melanoma 111%

CCSc1ccc(C2C(Br)C(=O)N2c2cc(OC)c(OC)c(OC)c2)cc1 (stereo not given)
active: NCI-H522 lung 7.68% | 786-0 renal 8.1% | COLO 205 colon -38.5% | K-562 leukemia 8.26% | RXF 393 renal 2.05% | SF-539 CNS -1.17% | M14 melanoma 4.2%
inactive: NCI-H23 lung 25.2% | NCI-H226 lung 50.2% | NCI-H322M lung 50.5% | HOP-62 NSCLC 30% | NCI-H460 lung 10.1% | HOP-92 NSCLC 28.2% | A549/ATCC NSCLC 18.2% | DU-145 prostate 12.3% | MALME-3M melanoma 70.1% | MDA-MB-231 breast 19.7% | SF-268 CNS 38.7% | SF-295 CNS 15.7% | UACC-257 melanoma 45.2%

NS(=O)(=O)c1ccc(C2C3=C(CCCC3=O)OC3=C2C(=O)c2ccccc2C3=O)cc1 (stereo not given)
active: NCI-H23 lung -31.3% | NCI-H226 lung -56.7% | NCI-H322M lung 6.58% | HOP-62 NSCLC -89.8% | NCI-H460 lung -71.4% | HOP-92 NSCLC -31.7% | NCI-H522 lung -73.7% | A549/ATCC NSCLC -34.9% | 786-0 renal -90.7% | COLO 205 colon -80.3% | DU-145 prostate -99.1% | K-562 leukemia -43.3% | MALME-3M melanoma -97.4% | MDA-MB-231 breast 5% | RXF 393 renal -90% | SF-268 CNS -42.6% | SF-295 CNS -80.3% | SF-539 CNS -88.5% | UACC-257 melanoma -90.3% | M14 melanoma -95%

Cc1nc2sc(C(=O)Nc3cccc(Cl)c3C)c(N)c2cc1C(C)O (stereo not given)
inactive: NCI-H23 lung 32.6% | NCI-H226 lung 95.8% | NCI-H322M lung 55.6% | HOP-62 NSCLC 25.5% | NCI-H460 lung 11.1% | HOP-92 NSCLC 43.2% | A549/ATCC NSCLC 24.7% | 786-0 renal 35.6% | DU-145 prostate 20% | MALME-3M melanoma 71% | MDA-MB-231 breast 47.5% | SF-268 CNS 47.9% | SF-295 CNS 15% | UACC-257 melanoma 46.9% | M14 melanoma 23.4%
active: NCI-H522 lung -24.9% | COLO 205 colon -4.18% | K-562 leukemia 7.36% | RXF 393 renal 3.16% | SF-539 CNS -12.5%

COc1ccc(C(=O)c2cc(OC)c(C)c(OC)c2)cc1OC(=O)CCl
inactive: NCI-H23 lung 27.4% | NCI-H226 lung 104% | NCI-H322M lung 44% | HOP-62 NSCLC 30.2% | HOP-92 NSCLC 75.8% | NCI-H522 lung 16.2% | A549/ATCC NSCLC 28.5% | 786-0 renal 42% | COLO 205 colon 80.8% | DU-145 prostate 12.7% | MALME-3M melanoma 69.2% | MDA-MB-231 breast 30.3% | RXF 393 renal 18.4% | SF-268 CNS 44.9% | SF-295 CNS 17.6% | UACC-257 melanoma 60.3%
active: NCI-H460 lung 7.36% | K-562 leukemia 9.2% | SF-539 CNS -7.95% | M14 melanoma 6%

CC1CCCN(CCCCCOc2ccc3oc4ccc(Cl)cc4c(=O)c3c2)C1 (stereo not given)
active: UACC-257 melanoma -17.9% | M14 melanoma -17.5%
inactive: NCI-H23 lung 78.6% | NCI-H226 lung 104% | NCI-H322M lung 84.4% | HOP-62 NSCLC 85.7% | NCI-H460 lung 54.5% | HOP-92 NSCLC 88.8% | NCI-H522 lung 71.1% | A549/ATCC NSCLC 76.1% | 786-0 renal 68.2% | COLO 205 colon 57.5% | DU-145 prostate 84.7% | K-562 leukemia 16.8% | MALME-3M melanoma 52% | MDA-MB-231 breast 62.3% | RXF 393 renal 72% | SF-268 CNS 81.2% | SF-295 CNS 83.1% | SF-539 CNS 66.6%

CNS(=O)(=O)c1cccc(-c2ccc3c4c(n(C)c(=O)c3c2)-c2ccccc2C4=O)c1
active: NCI-H460 lung 7.51%
inactive: NCI-H23 lung 43.9% | NCI-H226 lung 33.1% | NCI-H322M lung 92.8% | HOP-62 NSCLC 22.2% | HOP-92 NSCLC 61.2% | NCI-H522 lung 49.3% | A549/ATCC NSCLC 24% | 786-0 renal 25.3% | COLO 205 colon 66.5% | DU-145 prostate 20.7% | K-562 leukemia 41.3% | MALME-3M melanoma 55% | MDA-MB-231 breast 87.1% | RXF 393 renal 96.5% | SF-268 CNS 58.6% | SF-295 CNS 24.1% | SF-539 CNS 53.8% | UACC-257 melanoma 96.3% | M14 melanoma 60.1%

C=C(C)[C@@H]1CCC=C2CC[C@]3(C)[C@H](CC[C@@H]4[C@@]5(C)CCCNC(C)(C)[C@@H]5CC[C@]43C)[C@H]21
inactive: NCI-H23 lung 66.5% | NCI-H226 lung 104% | NCI-H322M lung 33.7% | HOP-62 NSCLC 77.8% | HOP-92 NSCLC 79.2% | NCI-H522 lung 66.7% | A549/ATCC NSCLC 13% | DU-145 prostate 18.6% | MALME-3M melanoma 38% | RXF 393 renal 47.6% | SF-268 CNS 93.1% | SF-295 CNS 72.5% | SF-539 CNS 84.8% | UACC-257 melanoma 83% | M14 melanoma 34.6%
active: NCI-H460 lung -24.6% | 786-0 renal -5.34% | COLO 205 colon -43.6% | K-562 leukemia -0.754% | MDA-MB-231 breast -6.11%

COc1ccc(C(=O)c2cc(F)c(F)c(OC)c2F)cc1OC(=O)CCl
active: M14 melanoma -3.12%
inactive: NCI-H23 lung 58.3% | NCI-H226 lung 105% | NCI-H322M lung 75.8% | HOP-62 NSCLC 39% | NCI-H460 lung 20.5% | HOP-92 NSCLC 52.9% | NCI-H522 lung 30.6% | A549/ATCC NSCLC 53.8% | 786-0 renal 89.6% | COLO 205 colon 108% | DU-145 prostate 57.2% | K-562 leukemia 15.7% | MALME-3M melanoma 57% | MDA-MB-231 breast 48.8% | RXF 393 renal 69.7% | SF-268 CNS 58.7% | SF-295 CNS 85.2% | SF-539 CNS 25.6% | UACC-257 melanoma 72%

COC(=O)c1nc(-c2ccccc2)oc1S(=O)(=O)n1nc(-c2ccccc2)cc1N
inactive: NCI-H23 lung 90.4% | NCI-H226 lung 105% | NCI-H322M lung 90.7% | HOP-62 NSCLC 101% | NCI-H460 lung 100% | HOP-92 NSCLC 72.1% | NCI-H522 lung 44.3% | A549/ATCC NSCLC 102% | 786-0 renal 87.3% | DU-145 prostate 96.2% | MDA-MB-231 breast 103% | RXF 393 renal 103% | SF-268 CNS 87.5% | SF-295 CNS 97.5% | SF-539 CNS 80.7% | UACC-257 melanoma 52% | M14 melanoma 76%
active: COLO 205 colon -8.05% | K-562 leukemia 4.99% | MALME-3M melanoma 2.22%

O=C1Nc2ccccc2C12C=C(c1ccccc1)Nc1c2c(-c2ccccc2)nn1-c1ccccc1 (stereo not given)
inactive: NCI-H23 lung 84.1% | NCI-H226 lung 96.9% | NCI-H322M lung 82.7% | HOP-62 NSCLC 81.4% | NCI-H460 lung 36.5% | HOP-92 NSCLC 66.4% | NCI-H522 lung 69.4% | A549/ATCC NSCLC 44.8% | 786-0 renal 80.6% | COLO 205 colon 80.8% | DU-145 prostate 83.4% | K-562 leukemia 37.5% | MALME-3M melanoma 98.5% | MDA-MB-231 breast 85.6% | SF-268 CNS 58.5% | SF-295 CNS 42.1% | SF-539 CNS 86.4% | UACC-257 melanoma 88.7% | M14 melanoma 58.2%
active: RXF 393 renal 5.5%
